Consider 13 compounds from PubChem BioAssay (NCI).

Some test systems named below: NCI-H23 lung; NCI-H226 lung; NCI-H322M lung; HOP-62 NSCLC; NCI-H460 lung; HOP-92 NSCLC; NCI-H522 lung; A549/ATCC NSCLC; 786-0 renal; COLO 205 colon.
Assay in all cases: NCI-60 one-dose screen, 48 h (100 = growth as untreated, 0 = no growth, -100 = all killed)
Common to all, as to conditions: 10 µM unless noted

The structures appear in SMILES notation. Compounds without any hit were thinned out: in the full panel of roughly 83,000, 20% have a hit.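 Values shown are percent growth following 48 h exposure of cells in 96-well plates to a single concentration of compound; below 10 was considered active.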 Unmarked numbers belong to inactive results. Activity calls are given as the source filed them.

`CCc1ccc(NC(=O)N[C@@H](Cc2cccc(F)c2)C(=O)N[C@@H]2C(=O)N3CCC[C@H]3C(=O)N3CCCC[C@H]3C(=O)N[C@@H](CO)C(=O)N3C[C@H](C)C[C@H]3C(=O)O[C@H]2C)c(F)c1`: the growth is 32.9% in the experiment with NCI-H23 lung; -1.86% (active) in the experiment on NCI-H226 lung; 51.1% in the experiment on NCI-H322M lung; 37.8% in the experiment on HOP-62 NSCLC; 14.4% with NCI-H460 lung; 2.76% (active) in the experiment on HOP-92 NSCLC. Also, the growth is 20.1% with NCI-H522 lung, 36.3% in the experiment with A549/ATCC NSCLC, 44.1% in the experiment on 786-0 renal and -50.4% (active) in the experiment on COLO 205 colon.

Take `C/C=C/[C@@H]1C=C[C@@H]2C[C@H](C)CC[C@H]2[C@]1(C)/C(O)=C1/C(=O)[C@H](CO)N(C)C1=O`: the growth in the experiment with NCI-H23 lung was 56.8%; with NCI-H226 lung, 69.1%; in the experiment with NCI-H322M lung, 61.6%; with HOP-62 NSCLC it was 37.9%; in the experiment with NCI-H460 lung it was 54.7%; in the experiment on HOP-92 NSCLC, 56.9%. Also, the growth is 58.2% with NCI-H522 lung, 42.3% with A549/ATCC NSCLC, 47.3% with 786-0 renal and 78.1% in the experiment on COLO 205 colon.

As to `NC(=O)C(=Cc1ccc(Cl)cc1)C(N)=O`, the growth in the experiment on NCI-H23 lung was 74.5%; in the experiment on NCI-H226 lung, 65.3%; in the experiment with NCI-H322M lung it was 79.6%; in the experiment on HOP-62 NSCLC, 95.9%; in the experiment with NCI-H460 lung it was 89%; in the experiment with HOP-92 NSCLC, 34.8%. In addition, the growth was 46.5% in the experiment with NCI-H522 lung, 74.5% in the experiment with A549/ATCC NSCLC, 70.7% with 786-0 renal and 81.3% in the experiment with COLO 205 colon.

Turning to `Cc1occc1-c1nc2s/c(=C\c3cn(-c4ccccc4)nc3-c3ccccc3)c(=O)n2n1`, the growth with NCI-H23 lung was 88.5%; with NCI-H226 lung it was 97.4%; with NCI-H322M lung, 107%; in the experiment with HOP-62 NSCLC, 118%; in the experiment with NCI-H460 lung, 103%; with HOP-92 NSCLC, 67.8%. Moreover, the growth in the experiment on NCI-H522 lung was 92.3%; in the experiment with A549/ATCC NSCLC, 95.7%; with 786-0 renal, 101%; in the experiment on COLO 205 colon, 118%.

As to `C#C[C@]1(O)CC[C@H]2[C@@H]3CC=C4c5sc(Nc6cc(Cl)ccn6)nc5CC[C@]4(C)[C@H]3CC[C@@]21C`, the growth with NCI-H23 lung was 35.4%; in the experiment with NCI-H226 lung, 22.9%; in the experiment with NCI-H322M lung, 59.3%; with HOP-62 NSCLC it was 14.1%; in the experiment with NCI-H460 lung, 13.5%; in the experiment on HOP-92 NSCLC, 18.4%. Further, the growth with NCI-H522 lung was 30.2%; in the experiment with A549/ATCC NSCLC, 37.5%; in the experiment with 786-0 renal, -70.8% (active); in the experiment on COLO 205 colon, 21.2%.

`CC(=O)Nc1nc2c(s1)C1=CC[C@H]3[C@@H]4CC[C@H](C(C)=O)[C@@]4(C)CC[C@@H]3[C@@]1(C)CC2`: the growth in the experiment on NCI-H23 lung is 81.2%; in the experiment on NCI-H226 lung, 94.8%; in the experiment with NCI-H322M lung it was 77.1%; in the experiment with HOP-62 NSCLC, 62.8%; with NCI-H460 lung it was 64.4%; in the experiment on HOP-92 NSCLC it was 105%. For the same compound, the growth in the experiment on NCI-H522 lung was 90.8%; in the experiment on A549/ATCC NSCLC, 51.7%; with 786-0 renal, 25%; in the experiment on COLO 205 colon, 57%.

For the compound `C=CCn1c(SCC(=O)Nc2cccc(C(=O)/C=C/c3cc(OC)c(OC)c(OC)c3)c2)nc2ccccc2c1=O`, the growth in the experiment with NCI-H23 lung was 24.4%; in the experiment on NCI-H226 lung it was 75.8%; in the experiment with NCI-H322M lung it was 67.1%; in the experiment with HOP-62 NSCLC it was 45.8%; in the experiment on NCI-H460 lung it was 16.8%; with HOP-92 NSCLC, 48.4%. Besides, the growth in the experiment on NCI-H522 lung is 39.2%; with A549/ATCC NSCLC, 80.2%; with 786-0 renal it was 43.7%; with COLO 205 colon, 108%.

On to `C/C=C/C=C1\C[C@H]2CO[C@H](O2)C1=O`, for which the growth is 93.9% in the experiment with NCI-H23 lung; 94.9% with NCI-H226 lung; 93.7% in the experiment with NCI-H322M lung; 96.9% in the experiment on HOP-62 NSCLC; 104% in the experiment with NCI-H460 lung; 96.4% in the experiment on HOP-92 NSCLC. The growth in the experiment with NCI-H522 lung is 95.6%; in the experiment on A549/ATCC NSCLC, 98.2%; in the experiment with 786-0 renal it was 102%; in the experiment with COLO 205 colon, 117%.

As for `Cn1c(SC(C(=O)Nc2ccc(F)cc2)c2ccccc2)nc2ccccc2c1=O` (stereo not given), the growth in the experiment with NCI-H23 lung was 103%; with NCI-H226 lung, 102%; in the experiment on NCI-H322M lung, 111%; in the experiment on HOP-62 NSCLC, 99.6%; in the experiment with NCI-H460 lung it was 112%; in the experiment on HOP-92 NSCLC, 86.9%. The growth is 93.1% in the experiment on NCI-H522 lung, 99.1% in the experiment with A549/ATCC NSCLC, 102% with 786-0 renal and 119% in the experiment on COLO 205 colon.

`Cc1nn(-c2ccccc2)cc1/C=N/Nc1nc(Nc2ccccc2)nc(Nc2ccc(S(N)(=O)=O)cc2)n1`: the growth with NCI-H23 lung was -14.9% (active); in the experiment on NCI-H226 lung, -59.2% (active); in the experiment with NCI-H322M lung, 9.11% (active); in the experiment with HOP-62 NSCLC, 9.43% (active); in the experiment with NCI-H460 lung, -35.9% (active); with HOP-92 NSCLC, -13% (active). The growth in the experiment with NCI-H522 lung was 0.777% (active); with A549/ATCC NSCLC, -28.7% (active); in the experiment with 786-0 renal, -47.6% (active); with COLO 205 colon it was -22% (active).

On to `CCC(C)[C@H]1OC(=O)[C@H](C(C)C)N(C)C(=O)[C@@H](C(C)C)OC(=O)[C@H](C(C)C)N(C)C(=O)[C@@H](C(C)CC)OC(=O)[C@H](C(C)C)N(C)C1=O` (stereo not given in full), for which the growth in the experiment with NCI-H23 lung is 8.83% (active); in the experiment on NCI-H226 lung it was 19.2%; in the experiment on NCI-H322M lung, 8.61% (active); with HOP-62 NSCLC, 8.79% (active); in the experiment with NCI-H460 lung, 9.08% (active); in the experiment with HOP-92 NSCLC, -19.8% (active). In addition, the growth in the experiment with NCI-H522 lung is -2.93% (active); with A549/ATCC NSCLC, 12.9%; in the experiment with 786-0 renal, 10.4%; in the experiment on COLO 205 colon, -91.8% (active).

For `CC[C@]12C=CCN3CC[C@]4(C(=C(C(=O)OC)C1)Nc1cc5c(cc14)[C@@H]1[C@H](O5)[C@@H](O)[C@@]4(CC)CC(C(=O)OC)=C5Nc6cc(OC)ccc6[C@@]56CCN1[C@@H]46)[C@@H]32`, the growth with NCI-H23 lung is -44.5% (active); with NCI-H226 lung, -1.39% (active); with NCI-H322M lung it was 15%; with HOP-62 NSCLC, 24.1%; in the experiment on NCI-H460 lung, 5.78% (active); with HOP-92 NSCLC it was 37.1%. The growth in the experiment on NCI-H522 lung was -11.8% (active); with A549/ATCC NSCLC it was 20%; with 786-0 renal, -9.86% (active); in the experiment on COLO 205 colon it was -29.2% (active).

`COC(=O)c1c(C(=O)OC)c2n(CC(=O)Nc3cccc4cccnc34)c3ccccc3n2c1C(=O)c1ccc(C)cc1`: the growth in the experiment on NCI-H23 lung is 94.1%; with NCI-H226 lung it was 88%; in the experiment on NCI-H322M lung, 99%; with HOP-62 NSCLC, 96%; in the experiment on NCI-H460 lung it was 103%; with HOP-92 NSCLC, 89.7%. The growth in the experiment with NCI-H522 lung was 80.5%; in the experiment with A549/ATCC NSCLC, 91.2%; in the experiment with 786-0 renal it was 101%; in the experiment with COLO 205 colon, 114%.
